Results on three compounds are retold here after PubChem BioAssay AID651598 (Sanford-Burnham Center for Chemical Genomics, 2012).

The experiment deals with C-X-C chemokine receptor type 6 (Homo sapiens) (UniProt O00574). Nature of the experiment: apelin receptor (APJ) antagonists, SAR follow-up, counter-screen for CXCR6 antagonist project, cell-based, beta-arrestin, DiscoveRx, panel, CHO-K1 (AID 651598). The note with it: CHO-K1 PathHunter beta-arrestin luminescence, antagonist mode; run 3, at 80 µM (top of the series). A general note: The purpose of a counterscreen is to sort out artefacts and off-target activity.
Sequence of C-X-C chemokine receptor type 6 (Homo sapiens) (O00574 whole entry, looked up): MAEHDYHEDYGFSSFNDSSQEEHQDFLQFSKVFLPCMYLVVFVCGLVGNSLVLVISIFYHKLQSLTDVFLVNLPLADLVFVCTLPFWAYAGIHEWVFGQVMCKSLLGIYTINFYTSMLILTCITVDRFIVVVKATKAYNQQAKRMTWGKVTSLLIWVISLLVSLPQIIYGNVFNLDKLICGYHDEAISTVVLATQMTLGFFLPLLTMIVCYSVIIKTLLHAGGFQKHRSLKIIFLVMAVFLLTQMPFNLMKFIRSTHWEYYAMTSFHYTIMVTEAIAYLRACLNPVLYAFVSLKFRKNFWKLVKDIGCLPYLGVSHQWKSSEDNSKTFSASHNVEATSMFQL

Where “and” joins values, the source holds several entries; their conditions need not be identical. Equal values may be shown once.

On to `COc1cc(C(=O)NC2CC3CCCC(C2)N3CC(=O)Nc2ccccc2)cc(OC)c1OC` (stereo not drawn), for which the inhibition (in general, the percentage by which the read-out fell short of the control) was 91% and 42.4% and 18.6%. In the case of `COc1cc(C(=O)NC2CC3CCC(C2)N3CC(=O)Nc2ccccc2)cc(OC)c1OC` (stereo not drawn), the inhibition is 56.5% and 4.53%.

In the case of `COc1cc(C(=O)NC2CCN(CC(=O)Nc3ccccc3)CC2)cc(OC)c1OC`, the inhibition was 6.56%.
